The panel holds about 83,000 compounds, 20% with a hit somewhere; the sample as a whole holds those more often.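 Assay: single dose, 48 h. Readout: percent growth (0 = no net growth; negative = cell death). Active: <10.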 Unmarked numbers belong to inactive results. Activity calls are given as the source filed them.
Test system: SK-MEL-5 melanoma
Assay: NCI-60 one-dose screen, 48 h (100 = growth as untreated, 0 = no growth, -100 = all killed)
Conditions: 10 µM unless noted
Experimental: Growth inhibition of the SK-MEL-5 human tumor cell line is measured as a screen for anti-cancer activity. Cells are grown in 96 well plates and exposed to the test compound for 48 hours. Compounds are tested at a single concentration, which is 10^-5 M for most compounds. The reported endpoint is percent growth (GI% or GIPRCNT), where numbers from 0 - 100% represent growth inhibition, and numbers from -100% - 0 represent cell death. For example, a value of 40 represents 60% growth inhibition. A value of 0 means no net growth occurred over the course of the experiment. A value of -40 indicates 40% of cells at the beginning of the experiment died by the end of the experiment. A value of -100 means all cells are dead at the end of the experiment.
NCI-60 Human Tumor Cell Lines Screen was performed using the standard one-dose NCI protocol, which is described in more detail at https://dtp.cancer.gov/discovery_development/nci-60/default.htm.
Compounds with GIPRCNT values below 10 were considered active. Activity score was based on GIPRCNT using the following formula: […]
Score is 0 for GIPRCNT values of 100 or above, 50 for GIPRCNT values of 0, and 100 for GIPRCNT values of -100.

SMILES | growth
COC(=O)[C@]12CC[C@@H](C)[C@H](C)[C@@H]1C1=CC[C@@H]3[C@@]4(C)C[C@@H](OC(=O)c5ccco5)[C@H](O)[C@@](C)(CO)[C@@H]4[C@H](O)C[C@@]3(C)[C@]1(C)CC2 | -99.9% (active)
CC(C)[O-].CC(C)[O-].CN(CCN(C)Cc1cc(F)cc(F)c1[O-])Cc1cc(F)cc(F)c1[O-].[Ti+4] | -59.5% (active)
CCOC(=O)C(C(C)=O)c1nc2sc3cc(Cl)ccc3n2c(=N)c1C#N (stereo not given) | 73.9%
CCN(CC)c1ccc(CN(CC(=O)c2ccc(Cl)c(Cl)c2)Cc2ccccc2)cc1 | 97.9%
O=C1/C(=C/c2ccc3cccc(Cl)c3n2)SC(=S)N1CCc1ccc(O)cc1 | 95.8%
O=C(O)c1ccc(NC(=O)c2cccc(Nc3ccnc(C(F)(F)F)c3)c2)cc1 | 101%
COc1cccc(CCC2C(=O)CCCC2=O)c1 | 104%
Cc1ccc(C=C2C(Cl)=C(Cl)C(Cl)=C2Cl)cc1 | -94.4% (active)
COc1ccc(/C(=C2\O[C@@H]([C@H](O)CO)[C@H]3OC(C)(C)O[C@@H]23)c2cc(OC)c(OC)c(OC)c2)cc1O | 74.3%
N#Cc1c(N)[nH]c(S)c1C#N | 96.9%
[O-]/[N+](=C\C=C\c1ccccc1)c1ccccc1 | 102%
NC(N)=NC(N)=NCCCc1ccccc1 | 28.6% [100 µM]
CC1=NN(c2ccccc2Cl)C(=O)/C1=C\c1cn(S(=O)(=O)c2ccc(C)cc2)c2ccccc12 | 106%
O=c1[nH]c(=O)n(C2CC(O)C(CO)O2)cc1C(F)(F)F (stereo not given) | 29.8%
CCCCCCCCCCCCCCCCCc1nccn1CCO | 70.4%
CC(=O)NCCSC(=O)C(=O)SCCNC(C)=O | 104%
Nc1ccc(S(=O)(=O)Nc2ncccn2)cc1 | 108%
O=Nc1ccc(O)c(=O)cc1 | 79.8%
O=C1/C(=N/O)CCc2ccccc21 | 102%
COc1ccc2nc(-c3ccc(-n4cncc4-c4ccc(OC)c(N)c4)cc3)sc2c1 | 105%

SMILES | growth
O=C1NCC(Nc2ccc(Br)cc2Cl)C(=O)N1 (stereo not given) | 104%
Cc1ccc([N+](=O)[O-])cc1NC(=O)Nc1cccc(F)c1 | 60.5%
Cc1nn(-c2ccccc2)c2ncc3c(c12)C(=O)N(Cc1ccccc1)C3=O | 99.5%
C=C1CC[C@@H]2[C@](C)(COC(C)=O)[C@H](OC(C)=O)CC[C@@]2(C)[C@@H]1CC(Nc1ccc(S(=O)(=O)Nc2cc(C)on2)cc1)C1=CCOC1=O (stereo not given in full) | 44.1%
COc1ccc2[nH]cc(/C=C3/C(=O)Nc4ccc(Cl)cc43)c2c1 | 55.2%
O=C(/C=C/c1cccnc1)NCCCCC1CCCN(C(=O)c2ccccc2)C1 (stereo not given) | 61.7%
Cc1cc(NC(=O)Nc2cc(Cl)ccc2C)no1 | 102%
Cc1nn(-c2ccc(Cl)cc2)c2nc3c(nc12)C(=O)c1ccccc1-3 | 65.8%
S=C1SCN(Cc2ccccc2)CN1Cc1ccco1 | 87.3%
CN(C(=O)c1ccccc1)N(C)C(=O)c1ccccc1 | 108%
O=C(C=C=Nc1ccccc1)C(=O)N=C=Cc1ccccc1 | 74.3%
COc1ccc(C2CC(c3cccc(Nc4ccnc5cc(Cl)ccc45)c3)=NN2C=O)cc1 (stereo not given) | 14%
Nc1nc(SCC2(CCl)COC2)c2[nH]cnc2n1 | 107%
Cn1c(=O)c2nc(SCc3ccccc3)n(C)c2n(C)c1=O | 101%
N#Cc1c(N2CCOCC2)nc2sc3cc(Cl)ccc3n2c1=N | 78.3%
CCC1(c2ccccc2)Oc2ccccc2-n2c(C#N)c3ccccc3c2C1=O (stereo not given) | 100%
ClC1=C(Cl)C(Cl)=C(Cl)C1=C/C=C/c1ccccc1 | -97.3% (active)
CC(=O)Oc1c(C)c(OC(C)=O)c2c(c1C(C)=O)OC1CC(=O)C(C(C)=O)=C(O)C21C (stereo not given) | 95.4%
CN(C)c1cccc2c(S(=O)(=O)N[C@H]3CC[C@H]4[C@@H]5CCc6cc(O)ccc6[C@H]5CC[C@]34C)cccc12 | 41.5%
CCOC(Cc1c(N)[nH]c(=S)[nH]c1=O)OCC | 95.5%

— PubChem BioAssay (NCI)
